Screening results: PubChem, Sanford-Burnham Center for Chemical Genomics
SENP6 block: inhibitors of human SENP6 protease; Recombinant SENP6 catalytic domain, aminoluciferin luminescence; inhibition, % at 10 µM; actives 1.8% (n = 330,000); AID 2599;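 active means inhibition above about 50% at the single tested dose, limit read from the data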;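 further: plate controls were DMSO wells with enzyme for no effect and DMSO wells lacking enzyme for full effect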
SENP7 inh: inhibitors of human SENP7 protease; inhibition, % at 5 µM; actives 1.5% (n = 330,000); recombinant SENP7, Z-RLRGG-aminoluciferin luminescence, 40 min; Q9BQF6;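 active means inhibition above about 50% at the single test dose, limit read from the data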;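 further: plate controls were DMSO with enzyme for no effect and no enzyme buffer wells for full effect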
Target sequence (Q9BQF6 706-1050 limits assumed): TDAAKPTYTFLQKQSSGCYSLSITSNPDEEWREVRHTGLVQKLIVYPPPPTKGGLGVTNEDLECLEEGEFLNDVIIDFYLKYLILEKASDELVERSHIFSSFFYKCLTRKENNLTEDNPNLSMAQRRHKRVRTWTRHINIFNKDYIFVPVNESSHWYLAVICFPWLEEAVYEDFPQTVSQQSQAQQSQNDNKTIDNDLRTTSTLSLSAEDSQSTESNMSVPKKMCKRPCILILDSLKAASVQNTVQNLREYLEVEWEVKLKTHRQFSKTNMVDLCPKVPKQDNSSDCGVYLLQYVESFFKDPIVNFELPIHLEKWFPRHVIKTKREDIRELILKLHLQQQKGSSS
SENP8 block-1: inhibitors of human SENP8 protease; Q96LD8; recombinant SENP8, Nedd8 substrate fluorescence; inhibition, % at 20 µM; actives 0.64% (n = 360,000); AID 602440; in the data active means inhibition mostly above about 40%, no sharp cut-off; inactive means mostly below about 27%
Target sequence (Q96LD8 whole entry, looked up): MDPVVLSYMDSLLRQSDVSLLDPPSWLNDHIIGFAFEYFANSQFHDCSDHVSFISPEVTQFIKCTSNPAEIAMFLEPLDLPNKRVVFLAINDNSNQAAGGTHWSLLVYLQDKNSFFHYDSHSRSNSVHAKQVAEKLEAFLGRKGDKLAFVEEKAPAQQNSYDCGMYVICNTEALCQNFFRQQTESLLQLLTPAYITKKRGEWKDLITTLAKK
PPC-1+TRAIL kill: compounds killing PPC-1 cancer cells with TRAIL present (potentiator screen, no TRAIL-free arm). PPC-1 cells + TRAIL, ATPLite viability luminescence. cell killing (% activity), % at 4 µM or 5 µM. actives 0.41% (n = 220,000). AID 1443;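 active means cell killing above 50% in the first pass at 4 µM, then a duplicate retest at 5 µM averaging 50% or more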;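 further: plate controls were cells with TRAIL plus DMSO for no effect and medium-only wells lacking cells for full effect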
TRAIL sens C8: caspase-8 TRAIL sensitization | NB7+C8 cells + TRAIL, ATPlite viability luminescence | inhibition (viability loss, TRAIL sensitization), % at 10 µM | actives 1% (n = 360,000) | AID 624354;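 active means compounds causing at least 50% loss of cell viability in the single-dose screen, relative to plate controls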
SENP8 block-2: inhibitors of human SENP8 protease | Q96LD8 | purified SENP8, Z-RLRGG-aminoluciferin cleavage, luminescence | inhibition, % at 10 µM | actives 1.2% (n = 330,000); in the data active means inhibition above about 50%
SENP8 confirm: human SENP8 inhibition, confirmed. shares compounds with SENP7 inh. inhibition, % at 12.5 µM. Recombinant SENP8, Z-RLRGG-aminoluciferin luminescence, 60 min. AID 488912. actives 40% (n = 6,200);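 active means mean inhibition across replicates above about 50%, limit read from the data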
SENP6 conf: confirmation of human SENP6 protease inhibitors; shares compounds with SENP7 inh; recombinant SENP6, Z-RLRGG-aminoluciferin luminescence; inhibition, % at 12.5 µM; actives 58% (n = 6,200); AID 488915
SENP7 conf: confirmation of human SENP7 protease inhibitors. shares compounds with SENP7 inh. recombinant SENP7, Z-RLRGG-aminoluciferin luminescence, 40 min. inhibition, % at 12.5 µM. actives 69% (n = 6,200)
Casp3 select: inhibits human caspase-3 in SENP selectivity test | shares compounds with SENP7 inh | purified caspase-3, Z-DEVD-aminoluciferin luminescence, 60 min | inhibition, % at 12.5 µM | actives 60% (n = 6,200) | AID 488918;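 active means mean inhibition above about 50%, limit read from the data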;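 further: plate controls were enzyme with DMSO for no effect and wells without caspase-3 for full effect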
SENP luc ctr: luminescence interference (SENP counter-screen); inhibition, % at 12.5 µM; AID 488919; Pre-incubated SENP8/Z-RLRGG-aminoluciferin, luciferase luminescence interference; actives 39% (n = 6,200); shares compounds with SENP7 inh;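 active means mean inhibition above about 50% when retested at one dose, limit read from the data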;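 further: plate controls were DMSO wells with completed reaction for no effect and substrate without enzyme for full effect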
* = called active by the depositor; i = inactive; x = no result given. Shown are actives, neighbours in structure and some others; about 3% of the full set was active somewhere.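 How the source made its calls, unless noted: active means mean inhibition above about 50% in the one-dose retest (limit read from the data); inactive means the rest.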

SMILES	SENP6 block	SENP7 inh	SENP8 block-1	PPC-1+TRAIL kill	TRAIL sens C8	SENP8 block-2	SENP8 confirm	SENP6 conf	SENP7 conf	Casp3 select	SENP luc ctr
Cc1c(NC(=O)c2ccccc2N)cccc1C(=O)O	56.0*	70.7*	-99.8	10.3	-5.0	46.4	73.6*	67.5*	89.0*	24.6	38.8
C/C(=N\NC(=O)COc1ccc([N+](=O)[O-])cc1)c1ccco1	0.2	-3.1	5.7	x	-9.5	6.1	x	x	x	x	x
CCN(C[C@H]1N[C@@](CC)(C(=O)OC)[C@H]2C(=O)N(Cc3ccccc3)C(=O)[C@@H]12)C(=O)NC(C)C	9.9	1.9	6.8	x	-18.7	-0.8	x	x	x	x	x
CN(C(=O)OC(C)(C)C)c1ccc(-c2nc3ccccc3s2)cc1	100.3*	100.2*	-487.8	x	89.2*	94.9*	94.9*	96.8*	100.2*	92.9*	46.3
O=c1oc2ccccc2nc1/C=C(O)/C=C\c1ccccc1	0.2	10.4	14.8	13.1	6.3	2.5	x	x	x	x	x
COC(=O)c1cccc(NC(=O)c2ccccc2)c1	-3.8	-0.2	13.4	12.0	7.9	-9.2	x	x	x	x	x
Nc1ccc(C(=O)N/N=C\c2ccc(OC(=O)c3ccccc3Cl)cc2)cc1	-16.3	-0.9	-46.2	x	10.8	-3.8	x	x	x	x	x
CCCCCC(=O)Nc1ccc(S(=O)(=O)NC2=NCCCCC2)cc1	-6.9	-6.1	13.8	x	6.3	0.9	x	x	x	x	x
Cn1cnc(NCc2ccccc2)c1[N+](=O)[O-]	-17.4	0.4	31.2	2.1	4.8	-8.5	x	x	x	x	x
Oc1cc(NCCc2cccnc2)cc2cccnc12	71.6*	39.5	-157.9	x	43.7	48.4	14.3	49.4	14.1	88.1*	-3.5
Cc1cc(C(=O)Nc2cccc(C(=O)O)c2)oc1C	92.3*	98.1*	18.9	41.7	21.6	92.4*	94.7*	95.1*	99.6*	86.5*	93.6*
N#Cc1c(NC(=O)c2ccc(Br)o2)n(-c2ccccc2)c2nc3ccccc3nc12	13.9	76.6*	-429.2	-10.1	-8.9	92.6*	33.4	90.4*	82.5*	2.8	7.0
CC1Sc2ccc(C(=O)N(CCc3ccccc3)Cc3ccccc3)cc2NC1=O (stereo not drawn)	x	x	2.9	x	-14.8	x	x	x	x	x	x
CCOC(=O)N1CCN(C(=O)C[C@@H]2C[C@@]3(C(=O)OC)CCCCC=C3N(Cc3cccc4ccccc34)C2=O)CC1	x	x	12.5	x	-5.1	x	x	x	x	x	x
Oc1ccc(C=Nc2cccc3ccccc23)c(O)c1	70.1*	33.4	-434.6	x	10.0	44.4	-6.8	2.5	1.4	9.3	1.0
COc1ccc(/C=N/Nc2ccccn2)cc1O	57.3*	33.1	10.7	24.8	14.8	12.4	42.2	35.7	77.3*	71.9*	64.0*
CCOC(=O)/C=C(\C)Sc1cc(=O)oc2ccccc12	-20.1	-8.7	10.3	4.5	-5.5	-9.3	x	x	x	x	x
COc1c2c(c(OC)c3ccccc13)[C@@]1(OC2)O[C@H](CCO)C[C@H](O)[C@H]1O	x	x	-5.0	x	-0.2	x	x	x	x	x	x
COCCNC(=O)/C(C#N)=C/c1cccs1	-9.6	-0.2	13.7	-0.8	7.2	1.9	x	x	x	x	x
O=C(CCOc1ccccc1)Nc1ccccc1[N+](=O)[O-]	11.5	3.3	15.4	12.1	-4.3	-2.4	x	x	x	x	x
Cc1ccsc1C(=O)Nc1nccs1	63.8*	63.1*	2.2	x	-3.4	50.8*	58.5*	57.2*	86.1*	85.5*	52.0*
O=C(c1ccccc1)c1nnc(-c2ccccc2F)o1	85.3*	96.5*	37.4	3.2	-5.8	90.2*	78.6*	95.5*	98.9*	89.7*	31.0
CCc1nc2ccc(C(=O)Nc3cccc(C(C)=O)c3)cc2nc1CC	32.7	3.0	8.3	12.3	-0.6	4.7	x	x	x	x	x
COC(=O)c1sccc1-c1ccc(C(=O)Nc2cccnc2)o1	48.0	52.5*	-96.3	3.0	13.7	21.1	44.9	40.0	76.3*	59.3*	4.2
Cc1cc(C)c(-c2nc3ccccc3s2)[nH]1	19.1	3.7	-325.8	x	7.9	59.4*	81.2*	89.5*	98.6*	75.7*	70.2*
SMILES	SENP6 block	SENP7 inh	SENP8 block-1	PPC-1+TRAIL kill	TRAIL sens C8	SENP8 block-2	SENP8 confirm	SENP6 conf	SENP7 conf	Casp3 select	SENP luc ctr
COc1ccc(C(=O)Oc2ccc[nH]c2=O)cc1	-26.4	-2.6	14.4	17.3	14.4	-17.1	x	x	x	x	x
COCC(C)n1c(C)cc(C(=O)COC(=O)c2n[nH]c3ccccc23)c1C (stereo not drawn)	54.9*	29.6	16.5	8.0	57.9*	20.7	47.9	41.8	66.8*	46.7	47.5
CC(=O)CC(=O)Nc1ccc(Nc2ccccc2)cc1	-11.3	-15.2	10.2	18.4	-0.5	-8.0	x	x	x	x	x
Cc1cc2nnc(SCC(=O)NC3CCCCC3)n2c(N)n1	-17.1	-1.4	5.3	x	3.1	8.4	x	x	x	x	x
O=C(/C=C/c1ccc([N+](=O)[O-])cc1)Nc1cccc(C(=O)Nc2ccccc2C(=O)O)c1	x	x	17.4	x	22.9	x	x	x	x	x	x
COc1ccc(-c2nc3c(Br)c(N)c(Br)cc3o2)cc1	4.3	80.4*	-56.2	x	20.4	4.1	-8.2	-12.0	11.5	38.0	-10.6
Cc1ccc(NC(=O)C2CC(=O)Nc3nncn32)cc1 (stereo not drawn)	4.6	20.0	-4.1	15.6	-4.4	-0.9	x	x	x	x	x
CN(C)c1ccc(N/C=C/C(=O)c2ccccc2)cc1	96.0*	102.1*	28.4	17.8	66.7*	95.2*	69.9*	94.1*	100.5*	96.6*	27.7
COC(=O)N/N=C/c1cc(N=Nc2ccccc2)ccc1O	20.4	3.0	23.9	5.3	8.2	7.2	x	x	x	x	x
O=C(Nc1nccs1)c1ccc2ccccc2n1	68.9*	69.8*	-0.4	x	47.5	53.2*	64.5*	64.1*	90.3*	80.1*	62.9*
O=C(c1cc([N+](=O)[O-])ccc1N1CCCCC1)N1CCCCC1	-1.6	5.3	13.5	-18.4	-8.1	9.1	x	x	x	x	x
CCOc1[nH]n(-c2ccccc2)c(=O)c1C=Nc1ccc(C)cc1	-10.5	-3.4	21.7	9.8	13.9	-11.8	x	x	x	x	x
O=C(c1cccc(Cl)c1)N1CCC(N2CCC(C(=O)N3CCCC3)CC2)CC1	-2.3	-12.9	5.9	x	0.7	-5.6	x	x	x	x	x
